The campaign covered roughly 320,000 compounds. About 9,100 (2.8%) were called active. Inconclusive results (about 3%) are left out. The call rests on the fitted dose curve; in most records, active means well fitted activation curve with a large enough effect; inconclusive means small, poorly fitted or top-dose-only effect; inactive means no such curve, though single readings can be large or run the other way. The full list was thinned out, with actives kept by preference.
Assay: qHTS Assay for Rab9 Promoter Activators; further: nearly all actives have a fitted effect of over 60% in size
Settings: Huh7 Rab9 promoter-luciferase reporter, luminescence, 24 h; series mostly up to 9.22 µM
Procedure, shortened: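 Steps: seed 1500 Huh7 Rab9-luc cells per well, rest 2 h at 37 °C; add compound in DMSO; incubate 24 h; add luciferase reagent, 10 min ambient; read luminescence.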
Potency means the concentration at half of the fitted maximal effect.

Potency, active:
Cc1c(C(=O)Nc2ccccn2)oc2ccc(Br)cc12 3550 nM, O=C(Cc1cccs1)NCc1cccc(C(F)(F)F)c1 2510 nM, COc1ccc(-c2csc(-c3cccs3)n2)cc1OC 1780 nM, COc1ccc(-c2csc(Cc3nc(O)cs3)n2)cc1 1000 nM, Cc1ccc(Nc2nc(-c3ccc(O)cc3O)cs2)nc1 1410 nM, Clc1cccc(Cl)c1Cn1nnc(-c2cccs2)n1 2820 nM, C/C(=N\Nc1ncc(Cl)cc1Cl)c1cccs1 1260 nM, C/C(=N\Nc1nc2ccccc2[nH]1)c1cccs1 1000 nM, O=c1c(-c2ccccc2)coc2cc(O)ccc12 2820 nM, Cc1ccsc1C(=O)N/N=C/c1ccc([N+](=O)[O-])cc1 3550 nM, Cc1ccc(NC(=O)c2sccc2C)cc1[N+](=O)[O-] 1780 nM

Potency, inactive:
Cn1nc(C(=O)OCC(=O)N(Cc2ccccc2)C(C)(C)C)c2ccccc2c1=O, Cc1ccc(S(=O)(=O)NCCNC(C)c2ccc(Br)cc2)cc1 (stereo not drawn), Cc1cc(C(=O)OCC(=O)Nc2nnc(C(C)C)s2)c2ccccc2n1, CCOC(=O)CSc1nnc(-c2ccncc2)o1, CCCCc1ccc(NC(=O)CN2C(=O)NC(Cc3ccccc3)C2=O)cc1 (stereo not drawn), CCCCNC(=O)C(=O)c1ccccc1NC(C)=O, CCN(CC)C(=O)c1nc[nH]c1C(=O)N(C)Cc1ccccc1, CS(=O)(=O)N1CCN(C(=O)Cc2ccccc2)CC1, O=C(COC(=O)c1ccc2c(c1)OCCO2)NCc1ccccc1, COc1ccc(CCNC(=O)CCc2ccccc2O)cc1OC, CCC1CCC2(CC1)NC(=O)N(CC(=O)Nc1ccc(OC)cc1)C2=O (stereo not drawn), Cn1c(=O)n(Cc2ccco2)c(=N)c2c3c(sc21)CCCC3, C=CC(=O)OCCOCCOCCOCCOC(=O)C=C, Cc1ccc(NNC(=O)c2cccs2)cc1Cl, C/C(=N\Nc1ccc(S(N)(=O)=O)cc1[N+](=O)[O-])c1cccs1, Nc1c(C(=O)OCC(=O)Nc2ccc(OC(F)F)cc2)[nH]c(=O)[nH]c1=O, COc1ccc(-c2cc(C(=O)N3CCN(c4ccc(F)cc4)CC3)no2)cc1, COc1cc(SC)ccc1C(=O)N(Cc1ccccc1)c1ccccc1, O=C(CCc1ccccc1)Nc1cccc(-c2nnc(-c3ccco3)o2)c1, COc1ccc(C(=O)CSc2nnc(NC(=O)C3CC(=O)N(c4cccc(OC)c4)C3)s2)cc1 (stereo not drawn), COc1ccc(C(C)(C)C)cc1NC(=O)CCN1C(=O)C2CCCCC2C1=O (stereo not drawn), O=C(Cc1cccs1)Nc1ccc([N+](=O)[O-])cc1, CC(C)C(=O)Nc1ccc2oc(=O)ccc2c1, COc1ccccc1CNC(=O)COC(=O)c1sc(C)nc1C, Cc1cccc(OCCC(=O)Nc2ccccc2C(N)=O)c1, COc1ccc([C@H]2CC(=O)C=C(/C=C/c3ccc(Cl)cc3)C2)cc1, CC(NC(=O)COC(=O)c1ccc2c(c1)OCO2)c1ccccc1 (stereo not drawn), CCN(c1cccc(C)c1)S(=O)(=O)c1ccc(-c2coc(C)n2)cc1, O=C(CCC(=O)c1ccccc1)NCc1cccc(C(F)(F)F)c1, Cc1ccc(Nc2nnc(SC(C)C(=O)NC3CC3)s2)cc1 (stereo not drawn), COc1ccc2c(c1OC)C(=O)OC2Nc1nc(-c2ccccc2)cs1 (stereo not drawn), CC(C)CC(=O)NC(=S)NCc1ccccc1, O=C(CN1C(=O)c2ccccc2S1(=O)=O)N1CCc2ccccc21, CC(C)Oc1ccc(C(=O)NCC(=O)Nc2ccc3c(c2)CCC3)cc1, CC1CCCCC1NC(=O)NC(=O)COC(=O)C1=NN(c2ccccc2)C(=O)CC1 (stereo not drawn), CCOC(=O)c1sc(NC(=O)c2sc(C)nc2C)nc1C, COc1cc(OC)cc(-c2nc(=S)n3ccsc3n2)c1, COc1ccccc1C(=O)Nc1ccc(C)c(S(=O)(=O)N2CCCCC2)c1, CCCC(=O)Nc1nc2ccc(NC(=O)c3c(F)c(F)c(OC)c(F)c3F)cc2s1, Cc1ccc(C)c(C(=O)COC(=O)Cn2[nH]c(=O)c3ccccc3c2=O)c1, COc1ccc(C(=O)OCC(=O)N2CC(=O)Nc3ccccc32)cc1Br, O=C(CCc1ccccc1)NNc1ccc(F)cc1, Cc1ccc(CNC(=O)c2cccc3c2C(=O)c2ccc(N4CCC(C)CC4)cc2S3(=O)=O)cc1, CCOC(=O)C1CCN(C(=O)c2cccc(S(=O)(=O)N(CC)c3ccccc3)c2)CC1, COc1ccccc1CNC(=O)CCCN1C(=O)NC2(CCCC2)C1=O, O=C(c1cc(-c2cccc(O)c2)on1)N1CCc2ccccc2C1, O=C(CSc1ncnc2sccc12)N1CCN(C(=O)c2cccs2)CC1, CCc1ccc(-c2nn(-c3ccccc3C)cc2C(=O)N2CCN(C3CCS(=O)(=O)C3)CC2)cc1 (stereo not drawn), Cc1ccc(Cl)cc1NC(=O)c1ccccn1, CC(C)CN(C(=O)CSc1nncn1C)C1CCS(=O)(=O)C1 (stereo not drawn), O=C(CNC(=O)c1ccccc1)NCC(=O)OCC(=O)c1ccccc1, Cc1cc(C)cc(NC(=O)N2CCCCCCC2)c1, O=C(CSc1n[nH]c(-c2cccs2)n1)N1CCCCC1, S=C(NNC(=S)NC1CC2C=CC1C2)NC1CC2C=CC1C2 (stereo not drawn), Cc1ccc(C(=O)NNC(=O)c2cc3cc4ccccc4nc3s2)cc1, CO[C@H]1[C@@H]2C=CO[C@@H](O[C@H]3O[C@@H](CO)[C@H](O)[C@@H](O)[C@@H]3O)[C@@H]2[C@@]2(CO)O[C@@H]12, O=C(CCNC(=O)c1ccc(Cl)cc1)NC1CCCc2ccccc21 (stereo not drawn)
